PubChem BioAssay AID588511 (Johns Hopkins Ion Channel Center, 2011)
Hit rate of the full screen: of about 310,000 compounds, about 3,600 (1.2%) were called active.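 Rule for the calls: active = ratio plate-corrected score three or more library SD toward inhibition, starting fluorescence score within five deviations; inactive = the rest.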 The list comes from a sample in which actives are over-represented; it also holds similar structures and randomly drawn compounds.

biological target: Anoctamin-1 (Mus musculus) (UniProt Q8BHY3); assay: blockers of mouse ANO1 Ca-activated Cl channel – cell-based, HTS, primary screen (AID 588511); conditions: HEK293 TMEM16A/YFP iodide influx fluorescence, ionomycin; at 10 µM;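 for normalized B-score (activity score, 25-100; higher = stronger inhibition): score derived from kinetic fluorescence span divided by baseline fluorescence per well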
Sequence (Q8BHY3 whole entry, looked up): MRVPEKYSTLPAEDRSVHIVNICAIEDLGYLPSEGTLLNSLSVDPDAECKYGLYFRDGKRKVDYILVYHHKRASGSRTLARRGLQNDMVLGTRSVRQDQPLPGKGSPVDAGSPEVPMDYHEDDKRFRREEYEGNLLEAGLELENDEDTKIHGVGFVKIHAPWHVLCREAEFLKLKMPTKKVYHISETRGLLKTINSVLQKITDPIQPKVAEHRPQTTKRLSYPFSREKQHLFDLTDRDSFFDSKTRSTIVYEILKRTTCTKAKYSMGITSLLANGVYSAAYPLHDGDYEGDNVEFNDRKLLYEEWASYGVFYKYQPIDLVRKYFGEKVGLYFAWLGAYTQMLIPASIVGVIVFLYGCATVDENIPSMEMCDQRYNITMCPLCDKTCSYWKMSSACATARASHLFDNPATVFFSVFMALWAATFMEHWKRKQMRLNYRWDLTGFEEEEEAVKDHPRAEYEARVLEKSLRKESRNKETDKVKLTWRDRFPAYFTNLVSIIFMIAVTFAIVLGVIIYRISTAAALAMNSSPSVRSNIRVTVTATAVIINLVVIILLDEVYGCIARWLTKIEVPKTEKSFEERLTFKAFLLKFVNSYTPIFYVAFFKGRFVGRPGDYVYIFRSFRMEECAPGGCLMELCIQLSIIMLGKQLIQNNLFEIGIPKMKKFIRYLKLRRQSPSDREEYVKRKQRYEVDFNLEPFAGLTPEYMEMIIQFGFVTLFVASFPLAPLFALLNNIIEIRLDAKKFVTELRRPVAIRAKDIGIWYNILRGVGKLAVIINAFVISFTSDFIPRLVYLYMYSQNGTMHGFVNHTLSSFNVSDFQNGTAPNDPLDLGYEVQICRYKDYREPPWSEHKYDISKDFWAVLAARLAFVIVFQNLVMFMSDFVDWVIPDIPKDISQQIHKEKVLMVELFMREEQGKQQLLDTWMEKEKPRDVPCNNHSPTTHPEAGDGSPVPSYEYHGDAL

**Q.** Which normalized B-score (activity score, 25-100; higher = stronger inhibition) does the source give for `CCN(CC)C(=O)c1ccc(NC(=O)c2cc(-n3cnnc3)ccc2Cl)cc1` here?
**A.** 100 (active)

**Q.** For `CCCCCCCCCCCCn1ccc(=N)cc1`, which normalized B-score (activity score, 25-100; higher = stronger inhibition) is on record?
**A.** 25 (active)

**Q.** Which normalized B-score (activity score, 25-100; higher = stronger inhibition) does the source give for `COc1ccc(-c2nn(CCC#N)cc2C(=O)Nc2ccc(C(C)=O)cc2)cc1` here?
**A.** inactive

**Q.** With `CN(C)S(=O)(=O)c1cc(C(=O)N2CCC(C(=O)O)(c3ccccc3)CC2)ccc1Cl` as the molecule, how does the normalized B-score (activity score, 25-100; higher = stronger inhibition) read?
**A.** inactive

**Q.** How did the normalized B-score (activity score, 25-100; higher = stronger inhibition) turn out when `Nc1ccc(C(=O)N/N=C2/CN3CCC2CC3)cc1` was run?
**A.** inactive

**Q.** Which normalized B-score (activity score, 25-100; higher = stronger inhibition) does the source give for `O=c1[nH]c(=O)n(-c2ccccc2)c(O)c1C=NC12CN3CN(CN(C3)C1)C2` here?
**A.** inactive

**Q.** Which normalized B-score (activity score, 25-100; higher = stronger inhibition) does the source give for `COc1ccc(-n2c(-c3ccccc3)nc3ccccc3c2=O)cc1` here?
**A.** inactive

**Q.** How did the normalized B-score (activity score, 25-100; higher = stronger inhibition) turn out when `c1ccc(CCNC2CCCCCC2)cc1` was run?
**A.** inactive

**Q.** `CCCCn1c(=O)c(C(=O)Nc2ccccc2Cl)c(O)c2ccccc21` was tested. Which normalized B-score (activity score, 25-100; higher = stronger inhibition) did it give?
**A.** inactive

**Q.** With `CC1(C)C(c2ccccc2)=NC(c2cccnc2)=[N+]1[O-]` as the molecule, how does the normalized B-score (activity score, 25-100; higher = stronger inhibition) read?
**A.** inactive

**Q.** For `COc1ccccc1NC(=O)N1C[C@@H]2C[C@@H](C1)c1cccc(=O)n1C2`, which normalized B-score (activity score, 25-100; higher = stronger inhibition) is on record?
**A.** inactive

**Q.** `CCCCCn1c(=O)c(C(=O)NCc2ccccn2)c(O)c2ccccc21` was tested. Which normalized B-score (activity score, 25-100; higher = stronger inhibition) did it give?
**A.** 25 (active)

**Q.** How did the normalized B-score (activity score, 25-100; higher = stronger inhibition) turn out when `CCOc1cccc(=NC2CCCCC2)c2c(C)[nH]c(C)c12` was run?
**A.** 25 (active)

**Q.** Which normalized B-score (activity score, 25-100; higher = stronger inhibition) does the source give for `CCN(CC)C(=O)c1ccc(NC(=O)c2sccc2-c2ccccc2)cc1` here?
**A.** inactive

**Q.** For `O=C(Cn1c(=O)n(CC2CS2)c2ccccc21)N1CCCCC1` (stereo not given), which normalized B-score (activity score, 25-100; higher = stronger inhibition) is on record?
**A.** inactive

**Q.** How did the normalized B-score (activity score, 25-100; higher = stronger inhibition) turn out when `CCOC(=O)C1CN(C)CCC1=O` (stereo not given) was run?
**A.** inactive

**Q.** With `CCCCCn1c(=O)c(C(=O)NCc2ccccc2)c(O)c2ccccc21` as the molecule, how does the normalized B-score (activity score, 25-100; higher = stronger inhibition) read?
**A.** inactive

**Q.** For `O=[N+]([O-])c1ccc(C2C3C(c4ccccc4)=NC4(CCCCC4)N32)cc1` (stereo not given), which normalized B-score (activity score, 25-100; higher = stronger inhibition) is on record?
**A.** inactive

**Q.** With `Cc1ccc(P(=S)(c2ccc(C)o2)N2CCOCC2)o1` as the molecule, how does the normalized B-score (activity score, 25-100; higher = stronger inhibition) read?
**A.** inactive

**Q.** For `CCN(CC)P(=O)(Oc1cccc(C)c1)N(CC)CC`, which normalized B-score (activity score, 25-100; higher = stronger inhibition) is on record?
**A.** inactive
